# Measurements published in PubChem BioAssay (NCI).
# This is part of a sample that, as a whole, favours compounds with a hit. Of some 83,000 tested, about 20% had one in any assay.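 Interpretation: 100, growth as untreated; towards 0, rising growth inhibition; 0, no net growth; 0 to -100, cell death. Compounds scoring below 10 were considered active.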 Unmarked numbers belong to inactive results. The source made the active and inactive calls.
# Tested on: TK-10 renal
# Assay: NCI-60 one-dose screen, 48 h (100 = growth as untreated, 0 = no growth, -100 = all killed)
# Settings: 10 µM unless noted
row,SMILES,growth
1,O=C(CC1(O)C(=O)Nc2ccc(Cl)cc21)c1ccc(C(=O)NCC2CCC3(CC2)OOC2(CCCCC2)OO3)cc1 (stereo not drawn),-52.7% (active)
2,CNC12C3C4C1C1C2C3C41C(=O)N[C@H](C(=O)N(C)[C@H](C[C@@H](OC(C)=O)c1nc(C(=O)N[C@@H](Cc2ccccc2)C[C@H](C)C(=O)OC)cs1)C(C)C)C1CC1 (stereo partly drawn),23.4%
3,c1cc2c(c3c1CCNC3)OCO2,101%

# Tested on: ACHN renal
# Assay: as above
# Settings: 10 µM unless noted
row,SMILES,growth
1,NC(=O)CNc1ccc([As]=[As]c2ccc(NCC(N)=O)cc2)cc1 (stereo not drawn),71.2%
2,C/C(=C\c1ccn(-c2ccc(N)cc2)n1)[C@@H]1C[C@@H]2O[C@]2(C)CCC[C@H](C)[C@H](O)[C@@H](C)C(=O)C(C)(C)[C@@H](O)CC(=O)O1,45.7%
3,CC1(C)N=C(N)N=C(N)N1c1ccc(OCCCNC(=O)Nc2ccc(S(=O)(=O)F)cc2)c(Cl)c1,26.4%
4,c1ccc(COc2ccc3[nH]cc(CCN(Cc4ccccc4)Cc4ccccc4)c3c2)cc1,97.1%
5,O=[As](O)(O)c1ccccc1[As](=O)(O)O,91.1%
6,C1CCC([PH+](C2CCCCC2)C2CCCCC2[PH+](C2CCCCC2)C2CCCCC2)CC1.[Au].[CH-]1CCCCC1CC1CCCC[N-]1 (stereo not drawn),-72.5% (active)
7,CCCC(=O)O[C@@H]1C[C@H]2C[C@@H](O[C@@H]3O[C@@H](C)[C@@H](O)[C@@H](O)[C@H]3OC)C[C@@H](C[C@@H](C)/C=C/C=C\C[C@@H]3O[C@@H](C[C@@H]3C)[C@@H](O)C[C@H]3C[C@@]1(O)C(=O)O3)O2,62%
8,CC[S][Hg][Cl],101%
9,COc1cccc2c1c(C(=O)c1ccco1)cn2Cc1ccc(F)cc1,107%
10,CC(=O)c1ccc(C(=O)NCC2CCC3(CC2)OOC2(CCCCC2)OO3)cc1,64.6%
11,O=C(N/N=C/c1ccc(N(CCCl)CCCl)cc1)c1cccc2ccccc12,80.7%
12,O=C(CCCCCNC1=CC(=O)c2ccccc2C1=O)NCCC[Te]c1ccccc1,-71.2% (active)
13,N#CC1(c2ccccc2)CCN(Cc2ccccc2)CC1,98%
14,O=P1(NCCCl)OCCCN1CCCl (stereo not drawn),98.8%
15,O=C(CC1(O)C(=O)Nc2ccc(Br)cc21)c1ccc(C(=O)NCC2CCC3(CC2)OOC2(CCCCC2)OO3)cc1 (stereo not drawn),-40.8% (active)
16,Cc1ccc(Nc2nc3c(s2)C2=CC[C@@H]4[C@H](CC[C@]5(C)C(=O)CC[C@@H]45)[C@@]2(C)CC3)cc1,20.1%
17,C=C1C[C@](OC)([C@H](O)C(=O)N[C@@H](OC)[C@@H]2C[C@@H](O)C(C)(C)[C@@H](C[C@@H](COC)OC)O2)O[C@H](C)[C@@H]1C,-84.6% (active)
18,O=C1C2C(C(=O)[N]1[Hg][c]1cccs1)C1(Cl)C(Cl)=C(Cl)C2(Cl)C1(Cl)Cl (stereo not drawn),-35.7% (active)
19,COc1ccc(/C=C\c2cc(OC)c(OC)c(OC)c2)cc1NC(=O)/C=C/c1ccc(OC)c(OC)c1,42%
20,O=C(O)c1c(Cl)n(Cc2ccc(O)cc2)c2ccc(O)cc12,112%
21,CC(=O)OCc1cc[c]([Hg][Cl])o1,60.8%
22,COC(=O)[C@@H](C)C[C@H](Cc1ccccc1)NC(=O)c1csc([C@@H](C[C@H](C(C)C)N(C)C(=O)[C@@H](NC(=O)CN(C)C)C2CC2)OC(C)=O)n1,25.3%
23,CC(=O)Nc1nc2c(s1)CC[C@@]1(C)C2=CC[C@H]2[C@@H]3CC[C@H](O)[C@@]3(C)CC[C@@H]21,63.9%
24,COc1ccc(/C(C)=C(\c2ccc(OCCN3CCOCC3)cc2)c2ccc(OC(=O)Cc3ccccc3)cc2)cc1,101%
25,O=C(O)C(O)C(O)C1[O][Sb]([c]2ccc([N+](=O)[O-])cc2)[O]C1CO (stereo not drawn),101%
26,Fc1c[c-]c(-c2ccccn2)c(F)c1.[CH3-].[Pt+2].c1ccc([PH+](c2ccccc2)c2ccccn2)cc1,-80.4% (active)
27,CCCCCCCCOC(=O)CCN1CC1,103%
28,O=C1N[C@@H]2[C@@H](O)[C@@H](O)[C@H](O)C[C@H]2c2cc3c(c(O)c21)OCO3,-45.5% (active)
29,O=P(Oc1ccc(Cl)cc1)(N1CC1)N1CC1,25%
30,O=C1CC2(CC3(Cl)C(Cl)=C(Cl)C2(Cl)C3(Cl)Cl)C(=O)O1 (stereo not drawn),105%
